Assay [1] in a line: AP1 Signaling Pathway (AID 357; active = well fitted curve in either direction with a large enough effect, not every such curve was filed as active;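 note: ME-180 reporter cells stimulated with EGF at its EC50 level; % is set by controls: 0 for no effect and ±100 for the full control effect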). As to conditions: ME-180 AP-1-bla reporter, EGF-induced, beta-lactamase ratio, 5 h; at 7.69 µM (top of the series) unless noted. The gist of the method: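 In this screen, ME-180 cells in Opti-MEM with 0.5% dialyzed FBS received EC50 EGF and compound titrations for 5 h. AP-1 reporter beta-lactamase was detected via CCF4 ratio, giving AC50 for positive and negative modulators.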

Assay [2] is described as follows: Stat Signaling Pathway (AID 446; active = well fitted curve in either direction with a large enough effect, not every such curve was filed as active;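 note: ME-180 cervical cancer cells given 40 pM IL-6 alongside compound; SIE-controlled beta-lactamase reporter measured as 460/530 nm FRET emission ratio; % is set by controls: 0 for no effect and ±100 for the full control effect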). The gist of the method: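 Reporter line: ME-180 cervical carcinoma, SIE-beta-lactamase. Treatment: compound with 40 pM IL-6, 5 hrs, 37 C, in low-serum OPTI-MEM with 10 mM HEPES pH 7.3. Detection: 460/530 nm fluorescence.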
The target in assay [3] is Glucocorticoid receptor (Homo sapiens) (UniProt P04150). Kind of assay: GR-GFP Redistribution (AID 450;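 active = compounds whose dose series gives a full or clear partial fitted curve of increased nuclear translocation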; note: potency is the fitted concentration of half-maximal effect). As to conditions: U2OS GR-GFP nuclear translocation, laser cytometry, 2 h.
Glucocorticoid receptor (Homo sapiens), sequence (P04150 whole entry, looked up): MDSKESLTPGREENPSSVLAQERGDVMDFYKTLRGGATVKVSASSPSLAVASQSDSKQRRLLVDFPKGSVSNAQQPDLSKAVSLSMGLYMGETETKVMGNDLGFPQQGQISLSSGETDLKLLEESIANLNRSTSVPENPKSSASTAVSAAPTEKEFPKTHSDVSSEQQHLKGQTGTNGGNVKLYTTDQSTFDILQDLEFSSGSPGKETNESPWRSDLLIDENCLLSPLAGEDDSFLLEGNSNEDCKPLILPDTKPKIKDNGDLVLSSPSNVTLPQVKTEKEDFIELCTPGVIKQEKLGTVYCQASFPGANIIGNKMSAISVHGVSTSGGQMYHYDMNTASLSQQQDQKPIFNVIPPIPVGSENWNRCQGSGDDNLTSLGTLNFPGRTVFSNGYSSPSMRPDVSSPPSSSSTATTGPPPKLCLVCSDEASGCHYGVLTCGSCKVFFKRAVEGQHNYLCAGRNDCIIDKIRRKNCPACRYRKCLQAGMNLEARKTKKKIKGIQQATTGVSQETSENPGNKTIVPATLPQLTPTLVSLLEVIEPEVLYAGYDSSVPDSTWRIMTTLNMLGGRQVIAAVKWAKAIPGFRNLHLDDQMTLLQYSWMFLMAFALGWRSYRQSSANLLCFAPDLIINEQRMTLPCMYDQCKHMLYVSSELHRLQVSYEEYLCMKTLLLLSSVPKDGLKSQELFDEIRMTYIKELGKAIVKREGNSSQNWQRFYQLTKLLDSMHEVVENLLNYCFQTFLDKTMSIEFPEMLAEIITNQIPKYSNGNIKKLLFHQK
The target is the same in assay [4]. Kind of assay: GR-EFC Redistribution (AID 451; calls by dose curve; note: potency is the fitted concentration of half-maximal effect). As to conditions: CHO-K1 GR-EFC translocation, beta-gal luminescence, 2 h. The gist of the method:
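CHO-K1 cells expressing nuclear EA and GR-ED fragments of b-gal; compounds titrated up to 46 uM final, 2 h at 37 C. GR nuclear translocation read as complemented b-gal luminescence after 1 h RT detection.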

Assay [5] deals with Mitogen-activated protein kinase 10 (Mus musculus) (UniProt Q61831). The assay can be described thus: JNK3 AlphaScreen Assay (AID 530; active = well fitted curve in either direction with a large enough effect, not every such curve was filed as active;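 note: kinase came from lysate of stimulated human HepG2 cells; signal reports phosphorylation of biotinylated GST-cJun 1-79 at Ser73 with 10 µM ATP; % is set by controls: 0 for no effect and ±100 for the full control effect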). In a few lines:
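Pre-activated (IL-1β/TNFα) JNK3 in HepG2 lysates phosphorylates biotin-GST-cJun(1-79), 10 uM ATP; anti-phospho-cJun(Ser73) AlphaScreen read at room temperature, pH 7.6 Tris buffer. Compounds pre-incubated 15 min as titrations.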
(In general: Alpha assays give light when donor and acceptor beads are brought close together.)

Assay [6] has as its target 3',5'-cyclic-AMP phosphodiesterase 4B (Homo sapiens) (UniProt Q07343). Kind of assay: qHTS Assay for Inhibitors of PDE-IV (AID 607; active = well fitted activation curve with a large enough effect in the main read-out, with a control signal flat, not every such curve was filed as active; note: % of control where 0% means no effect). The gist of the method: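 Cell-based read-out of cAMP via a modified cyclic nucleotide-gated channel and membrane potential dye (535/590 nm) in HEK293 cells expressing PDE4 endogenously. Compounds tested up to 22.9 uM final; 100 uM RO 20-1724 reference.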
(In general: In qHTS, concentration-response curves come from the screen itself.)

Assay [7] deals with Dual specificity protein kinase CLK4 (Homo sapiens) (UniProt Q9HAZ1). The assay can be described thus: qHTS Assay for Inhibitors of CDC-like Kinase 4 (Kinase-Glo Assay) (AID 1770). Note: nearly all actives have a fitted effect of over 65% in size. Note: potency is the fitted concentration of half-maximal effect. In a few lines: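 25 nM Clk4 with 100 uM RS repeat peptide and 1 uM ATP (final) in Tris pH7.5, 10 mM MgCl2, 4.5 h at room temperature. Remaining ATP measured by Kinase-Glo luciferase luminescence.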
Dual specificity protein kinase CLK4 (Homo sapiens), sequence (Q9HAZ1 whole entry, looked up): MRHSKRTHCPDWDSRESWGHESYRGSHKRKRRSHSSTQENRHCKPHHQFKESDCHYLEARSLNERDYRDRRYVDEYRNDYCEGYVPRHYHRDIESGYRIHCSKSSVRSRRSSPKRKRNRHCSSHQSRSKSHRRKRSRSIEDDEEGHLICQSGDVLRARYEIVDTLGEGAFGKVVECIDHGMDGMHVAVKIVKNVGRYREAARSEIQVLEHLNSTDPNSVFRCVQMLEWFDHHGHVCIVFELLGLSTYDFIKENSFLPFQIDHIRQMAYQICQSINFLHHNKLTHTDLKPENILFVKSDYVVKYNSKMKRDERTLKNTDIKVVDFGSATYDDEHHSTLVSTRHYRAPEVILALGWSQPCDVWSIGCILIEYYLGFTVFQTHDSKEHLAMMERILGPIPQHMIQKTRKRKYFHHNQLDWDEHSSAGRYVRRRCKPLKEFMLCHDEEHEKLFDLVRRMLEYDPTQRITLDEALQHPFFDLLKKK

Assay [8] shares this target. The assay can be described thus: qHTS Assay for Inhibitors of CDC-like Kinase 4 (ADP-Glo Assay) (AID 1771). Note: nearly all actives have a fitted effect of over 70% in size. Note: potency is the fitted concentration of half-maximal effect. In a few lines: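 Luminescence from ADP-Glo reports ADP produced by 25 nM Clk4 acting on 100 uM RS repeat peptide with 1 uM ATP over 1 hr at room temperature; residual ATP is depleted before ADP is converted to ATP for detection.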
In assay [9] the target is Ubiquitin carboxyl-terminal hydrolase 1 (Homo sapiens) (UniProt O94782). Kind of assay: Inhibitors of USP1/UAF1: Pilot qHTS (AID 504865).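 Note: rhodamine fluorescence freed from ubiquitin-rhodamine substrate followed over time; top concentration of the series differs between compounds; % is set by controls: 0 for no effect and ±100 for the full control effect; nearly all actives have a fitted effect of over 35% in size.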 In a few lines: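 USP1/UAF1 complex at 1 nM preincubated 15 min at room temperature with compound, then Ub-Rho substrate added at 150 nM final. Fluorescence (480/540 nm) read kinetically in 50 mM HEPES pH 7.8, 0.5 mM EDTA, 1 mM TCEP, 0.1 mg/ml BSA, 0.01% Tween-20.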
Ubiquitin carboxyl-terminal hydrolase 1 (Homo sapiens), sequence (O94782 whole entry, looked up): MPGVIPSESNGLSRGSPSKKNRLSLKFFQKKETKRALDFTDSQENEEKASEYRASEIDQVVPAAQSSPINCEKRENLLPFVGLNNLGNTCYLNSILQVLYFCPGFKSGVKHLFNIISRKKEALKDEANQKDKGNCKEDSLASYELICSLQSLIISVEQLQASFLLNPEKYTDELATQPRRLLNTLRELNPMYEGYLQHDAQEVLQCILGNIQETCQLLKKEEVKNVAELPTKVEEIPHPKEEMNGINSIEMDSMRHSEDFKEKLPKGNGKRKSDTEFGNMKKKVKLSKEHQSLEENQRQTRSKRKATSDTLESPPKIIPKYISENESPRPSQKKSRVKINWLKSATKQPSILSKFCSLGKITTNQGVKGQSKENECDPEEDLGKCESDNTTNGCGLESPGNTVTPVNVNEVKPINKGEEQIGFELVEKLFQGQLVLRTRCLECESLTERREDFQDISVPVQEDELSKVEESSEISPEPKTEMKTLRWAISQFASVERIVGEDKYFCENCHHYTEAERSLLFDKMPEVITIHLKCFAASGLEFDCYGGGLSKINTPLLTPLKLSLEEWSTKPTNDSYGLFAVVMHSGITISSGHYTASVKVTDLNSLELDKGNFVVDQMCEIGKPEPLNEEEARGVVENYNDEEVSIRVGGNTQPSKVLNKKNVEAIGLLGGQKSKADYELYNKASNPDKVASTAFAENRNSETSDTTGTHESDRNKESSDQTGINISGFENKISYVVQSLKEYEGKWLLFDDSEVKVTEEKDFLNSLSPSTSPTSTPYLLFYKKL

Assay [10] addresses Cytochrome P450 1A2 (Homo sapiens) (UniProt P05177). Kind of assay: p450-cyp1a2 (AID 410; calls by dose curve; note: potency is the fitted concentration of half-maximal effect). In a few lines: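 Luminescent readout of luciferin formed from Luciferin-ME by human CYP1A2; data normalized against complete inhibition by 57 uM furafylline. Enzyme 20nM, substrate 100uM at Km, 100mM KPO4 buffer, 60 min reaction at room temperature.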
The target of assay [11] is Cytochrome P450 3A4 (Homo sapiens) (UniProt P08684). The assay can be described thus: qHTS Assay for Activators of Cytochrome P450 3A4 (AID 885). Note: nearly all actives have a fitted effect of over 65% in size. The gist of the method: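 Signal was normalized against complete inhibition by 57 uM ketoconazole. The reaction used 20nM CYP3A4 with 25uM Luciferin-PPXE, 10-min compound preincubation and a 60-min NADPH-supported step at RT.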
Cytochrome P450 3A4 (Homo sapiens), sequence (P08684 whole entry, looked up): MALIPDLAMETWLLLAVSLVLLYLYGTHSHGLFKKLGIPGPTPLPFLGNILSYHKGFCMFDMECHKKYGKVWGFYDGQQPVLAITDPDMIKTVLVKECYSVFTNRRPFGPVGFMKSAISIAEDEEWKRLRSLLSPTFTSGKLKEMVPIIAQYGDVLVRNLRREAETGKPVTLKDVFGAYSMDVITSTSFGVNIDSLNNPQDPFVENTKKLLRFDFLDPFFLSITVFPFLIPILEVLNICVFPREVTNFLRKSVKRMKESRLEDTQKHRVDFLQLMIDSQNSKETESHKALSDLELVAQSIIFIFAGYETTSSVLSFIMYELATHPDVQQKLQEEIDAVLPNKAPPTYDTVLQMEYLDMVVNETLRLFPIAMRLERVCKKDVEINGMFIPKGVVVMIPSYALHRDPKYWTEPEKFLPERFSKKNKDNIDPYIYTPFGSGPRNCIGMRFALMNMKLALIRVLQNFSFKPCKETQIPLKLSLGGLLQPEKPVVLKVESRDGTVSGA

The target of assay [12] is Lysosomal acid glucosylceramidase (Homo sapiens) (UniProt P04062). Kind of assay: Glucocerebrosidase-p2 (AID 348; in the data active = potency below about 10 µM; note: potency is the fitted concentration of half-maximal effect). As to conditions: purified GBA, blue fluorogenic substrate, 40 min. In a few lines:
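Compounds titrated from 0.6 nM upwards against 0.2 nM enzyme in pH 5.9 citric acid/KH2PO4, taurocholate, tween-20; blue fluorogenic substrate 80 uM, 40 min room temperature, stopped and read Ex 365/Em 440 for AC50.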

Assay [13] can be described thus: NFAT Signaling Pathway (AID 444; active = well fitted curve in either direction with a large enough effect, not every such curve was filed as active;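 note: carbachol stimulus at about its EC50 of 1 µM final; % is set by controls: 0 for no effect and ±100 for the full control effect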). As to conditions: Jurkat NFAT-bla M1, carbachol, beta-lactamase ratio, 5 h; at 7.69 µM (top of the series) unless noted. In a few lines: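 Jurkat cells with NFAT-driven β-lactamase reporter and co-expressed M1 receptor, stimulated with carbachol (final 1 uM, ~EC50), compound titration, 5 h at 37 °C. CCF4 loaded 1 h at RT; 460/530 nm ratio gave %activity and AC50.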

Assay [14] deals with Dual specificity protein kinase CLK4 (Homo sapiens) (UniProt Q9HAZ1). Kind of assay: qHTS Assay for Inhibitors of CDC-like Kinase 4 (ADP-FP Assay) (AID 1795). Note: nearly all actives have a fitted effect of over 60% in size. Note: potency is the fitted concentration of half-maximal effect. The gist of the method:
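Recombinant Clk4 (6.25 nM) phosphorylated 100 uM RS repeat peptide with 1 uM ATP in 25 mM Tris pH 7.5, 10 mM MgCl2, 0.5 mM EGTA, 2.5 mM DTT, 0.01% Triton X-100 for 1 h. ADP was detected by Transcreener ADP2 competitive fluorescence polarization after 30 min at room temperature.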

The target of assay [15] is Cytochrome P450 3A4 (Homo sapiens) (UniProt P08684). Kind of assay: qHTS Assay for Inhibitors and Substrates of Cytochrome P450 3A4 (AID 884). Note: potency is the fitted concentration of half-maximal effect; nearly all actives have a fitted effect of over 50% in size. The gist of the method: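 20 nM human CYP3A4 with 25 uM Luciferin-PPXE (at KM) in 200 mM KPO4, preincubated 10 min with compound; NADPH regeneration started a 60 min RT reaction. Luciferin detected by luminescence, normalized to 57 uM ketoconazole as full inhibition.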

Assay [16] addresses Cytochrome P450 2C19 (Homo sapiens) (UniProt P33261). The assay can be described thus: qHTS Assay for Inhibitors and Substrates of Cytochrome P450 2C19 (AID 899). Note: potency is the fitted concentration of half-maximal effect; nearly all actives have a fitted effect of over 60% in size. In a few lines: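 Signal comes from luciferase acting on luciferin released by CYP2C19-mediated hydroxylation of Luciferin-H EGE, 10uM (KM). Assay mix: 5nM enzyme, 50mM KPO4; 60 min at 37C with NADPH regeneration. Data normalized against 57uM ketoconazole.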

Assay [17] has as its target Cytochrome P450 2D6 (Homo sapiens) (UniProt P10635). The assay can be described thus: qHTS Assay for Inhibitors and Substrates of Cytochrome P450 2D6 (AID 891). Note: potency is the fitted concentration of half-maximal effect; nearly all actives have a fitted effect of over 60% in size. The gist of the method:
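Human CYP2D6 (5 nM) with 30 uM Luciferin-ME EGE (at Km) in 100 mM KPO4, compound preincubated 10 min, then NADPH regeneration system for 60 min at room temperature. Luciferin read by luminescence; normalized to 1.43 uM quinidine.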

Values without a mark were called inactive. Results filed as inconclusive are left out. Active and inactive are the calls of the source. Unless noted, calls come from the whole dose curve; as a rule, active = well fitted curve in the direction sought with a large enough effect; inconclusive = small, poorly fitted or top-dose-only effect, or another doubt; inactive = no such curve, though single readings can be large; an effect the other way counts as inactive or inconclusive.

3',5'-cyclic-AMP phosphodiesterase 4B (Homo sapiens), sequence (Q07343 whole entry, looked up): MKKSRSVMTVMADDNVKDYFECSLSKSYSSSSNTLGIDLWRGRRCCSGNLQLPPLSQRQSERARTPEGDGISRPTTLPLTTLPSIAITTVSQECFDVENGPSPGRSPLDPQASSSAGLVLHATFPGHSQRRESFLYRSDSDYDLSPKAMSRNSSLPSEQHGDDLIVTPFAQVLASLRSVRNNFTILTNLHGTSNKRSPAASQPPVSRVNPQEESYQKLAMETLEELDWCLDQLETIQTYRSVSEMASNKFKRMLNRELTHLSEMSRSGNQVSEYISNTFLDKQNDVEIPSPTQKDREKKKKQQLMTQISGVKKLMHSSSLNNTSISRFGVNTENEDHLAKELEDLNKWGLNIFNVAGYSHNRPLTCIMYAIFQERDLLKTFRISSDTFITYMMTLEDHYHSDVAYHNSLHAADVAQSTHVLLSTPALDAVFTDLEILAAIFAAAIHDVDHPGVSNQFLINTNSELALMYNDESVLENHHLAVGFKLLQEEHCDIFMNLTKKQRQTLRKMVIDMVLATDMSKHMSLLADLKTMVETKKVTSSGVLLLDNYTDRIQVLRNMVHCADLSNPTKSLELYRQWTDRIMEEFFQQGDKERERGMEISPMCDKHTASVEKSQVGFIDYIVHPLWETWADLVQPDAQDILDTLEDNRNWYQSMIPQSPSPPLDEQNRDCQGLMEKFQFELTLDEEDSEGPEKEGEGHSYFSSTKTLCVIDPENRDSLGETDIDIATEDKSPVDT
Cytochrome P450 2C19 (Homo sapiens), sequence (P33261 whole entry, looked up): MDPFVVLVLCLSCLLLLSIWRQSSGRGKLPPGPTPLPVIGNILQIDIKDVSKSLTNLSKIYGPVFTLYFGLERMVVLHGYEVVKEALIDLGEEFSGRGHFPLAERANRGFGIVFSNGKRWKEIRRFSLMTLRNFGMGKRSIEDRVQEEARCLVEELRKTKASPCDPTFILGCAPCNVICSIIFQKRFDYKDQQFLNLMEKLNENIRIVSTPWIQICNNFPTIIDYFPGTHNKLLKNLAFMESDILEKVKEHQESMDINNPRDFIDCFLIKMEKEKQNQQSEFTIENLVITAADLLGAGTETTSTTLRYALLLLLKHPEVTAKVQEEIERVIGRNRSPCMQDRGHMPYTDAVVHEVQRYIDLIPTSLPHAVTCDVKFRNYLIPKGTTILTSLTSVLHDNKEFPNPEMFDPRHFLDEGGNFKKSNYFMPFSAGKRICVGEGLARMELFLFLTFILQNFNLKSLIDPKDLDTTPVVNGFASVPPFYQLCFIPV
Cytochrome P450 1A2 (Homo sapiens), sequence (P05177 whole entry, looked up): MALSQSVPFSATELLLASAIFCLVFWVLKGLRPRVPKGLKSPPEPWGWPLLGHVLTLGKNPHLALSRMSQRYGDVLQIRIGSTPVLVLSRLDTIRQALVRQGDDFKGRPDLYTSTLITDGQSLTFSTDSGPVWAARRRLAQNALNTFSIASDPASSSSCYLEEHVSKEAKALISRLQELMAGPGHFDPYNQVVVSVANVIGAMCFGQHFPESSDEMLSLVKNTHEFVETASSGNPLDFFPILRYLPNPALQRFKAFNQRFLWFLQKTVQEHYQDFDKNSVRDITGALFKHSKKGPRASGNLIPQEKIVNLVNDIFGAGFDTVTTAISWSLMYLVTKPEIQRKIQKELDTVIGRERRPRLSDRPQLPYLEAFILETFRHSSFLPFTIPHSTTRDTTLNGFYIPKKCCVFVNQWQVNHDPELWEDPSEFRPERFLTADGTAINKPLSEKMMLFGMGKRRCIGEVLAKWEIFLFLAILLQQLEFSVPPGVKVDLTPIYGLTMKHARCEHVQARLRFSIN
Lysosomal acid glucosylceramidase (Homo sapiens), sequence (P04062 whole entry, looked up): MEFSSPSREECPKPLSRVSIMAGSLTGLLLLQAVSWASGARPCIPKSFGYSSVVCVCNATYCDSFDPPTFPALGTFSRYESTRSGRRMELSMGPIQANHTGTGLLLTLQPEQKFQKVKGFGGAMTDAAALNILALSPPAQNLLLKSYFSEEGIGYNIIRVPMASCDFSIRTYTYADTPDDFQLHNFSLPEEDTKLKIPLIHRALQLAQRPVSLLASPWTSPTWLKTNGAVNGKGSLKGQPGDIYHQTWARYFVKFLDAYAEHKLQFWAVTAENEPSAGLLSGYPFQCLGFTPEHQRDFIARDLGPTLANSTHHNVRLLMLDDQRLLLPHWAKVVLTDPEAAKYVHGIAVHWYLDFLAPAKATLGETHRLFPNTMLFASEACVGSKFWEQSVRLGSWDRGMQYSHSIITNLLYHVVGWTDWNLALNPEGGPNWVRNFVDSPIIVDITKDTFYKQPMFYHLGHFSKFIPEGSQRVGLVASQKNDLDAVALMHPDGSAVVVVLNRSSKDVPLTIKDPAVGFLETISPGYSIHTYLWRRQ

In the case of `CN(C)C(=O)c1ccc(-c2nc(N3CCOCC3)c3ccccc3n2)cc1`, the activity change, negative = inhibition in [1] is 0.443%. Also, the compound was called inactive in [2]. The Potency in assay [3] and in [4] was over 46 µM throughout. The Potency result in assay [5], in assay [6], in assay [7], in assay [8] and in assay [9] was “inactive” each time.
In the case of `COc1ccccc1-c1nc(N2CCN(C)CC2)c2ccccc2n1`, the activity change, negative = inhibition in assay [1] was 9.75%. Also, the Potency in [10] is 12.6 µM (active); in [3], over 46 µM; in assay [4] it was over 46 µM. Also, the outcome in assay [2] and in [11] was inactive. Besides, the Potency entry in assay [5], in [6], in [7] and in assay [9] was “inactive” in each case.
For `O=c1c(-c2ccccc2)nc2cncnc2n1Cc1ccccc1`, the Potency in [12] is over 11.4 µM. Also, the activity change, negative = inhibition in assay [13] was -1.09%. Further, in assay [2], the compound was called inactive. Moreover, the Potency result in assay [7], in assay [14] and in assay [9] was “inactive” throughout.
As to `COc1ccccc1CNc1ncnc2ccc(-c3cccc(NS(C)(=O)=O)c3)cc12`, the Potency in assay [12] was over 11.4 µM; in assay [10], 3.98 µM (active); in assay [4], over 46 µM; in assay [15] it was 3.16 µM (active); in assay [7], 11.2 µM (active); in [14], 7.08 µM (active). In addition, the activity change, negative = inhibition in [13] is 24.7%. For the same compound, the compound was called inactive in [2] and in assay [11].
Regarding `CCNc1ncc2nc(C)c(=O)n(CCc3ccccc3)c2n1`, the Potency in assay [12] is over 11.4 µM; in assay [10], 1.58 µM (active); in assay [3], over 9.22 µM; in [4], over 46 µM; in assay [16], 0.316 µM (active); in [7], 7.94 µM (active). Also, in assay [1], the activity change, negative = inhibition is -15.2%. Further, the compound was called inactive in [2] and in assay [11]. Further, the Potency entry in assay [5] and in assay [9] was “inactive” each time.
Consider `Cc1noc(C)c1-c1nc(N2CCN(C)CC2)c2ccccc2n1`, for which the Potency is over 11.4 µM in assay [12], 0.316 µM (active) in assay [10], over 46 µM in [3] and 15.8 µM (active) in assay [7]. Further, the activity change, negative = inhibition is 28.9% in assay [1] and -5.52% in assay [13]. The outcome in [2] was inactive.
For the compound `COc1ccc(Oc2ncc3nc(-c4ccccc4)c(=O)n(C[C@H]4CCCO4)c3n2)cc1`, the Potency in assay [12] is over 11.4 µM; in [3], over 9.22 µM; in [4], over 46 µM. Also, the activity change, negative = inhibition in [13] is -3.65%. In addition, the result in assay [2] was inactive. In addition, the Potency result in assay [6], in assay [8], in assay [14] and in assay [9] was “inactive” throughout.
Turning to `COc1cccc(-c2cncnc2NCCc2c[nH]c3ccc(OC)cc23)c1`, the Potency in assay [12] is over 11.4 µM; in assay [10], 2 µM (active); in assay [3] it was over 46 µM; in [4], over 46 µM; in [15], 0.501 µM (active); in assay [17], 2.51 µM (active). For the same compound, the Potency was 0.316 µM (active) in [16] and 22.4 µM (active) in assay [8]. In addition, the Potency entry in assay [6], in [14] and in assay [9] was “inactive” in each case. Besides, the outcome in [11] was inactive.
Regarding `Cc1nc2cnc(OCc3ccccc3)nc2n(CCc2ccccc2)c1=O`, the Potency in assay [12] is over 11.4 µM; in assay [3] it was over 9.22 µM; in assay [4] it was over 46 µM. In [13], the activity change, negative = inhibition was -10.4%. The result in assay [2] and in [11] was inactive. Also, the Potency entry in assay [8], in assay [14] and in [9] was “inactive” throughout.
Turning to `CN(C)c1ccc(-c2nccc(Nc3ccc(F)cc3)n2)cc1`, the activity change, negative = inhibition in assay [1] was -4.1%; in assay [13], -29.4%. Moreover, the Potency in [10] was 0.501 µM (active); in assay [3] it was over 46 µM; in assay [4], over 46 µM; in assay [16] it was 3.16 µM (active); in assay [8] it was 14.1 µM (active). For the same compound, the call in [2] and in assay [11] was inactive. Also, the Potency entry in assay [5] and in assay [6] was “inactive” in each case.
`CN1CCN(c2ncc3nc(-c4ccccc4)c(=O)n(Cc4cccs4)c3n2)CC1`: the Potency in assay [12] is over 11.4 µM; in assay [10], 15.8 µM (active); in assay [3] it was over 9.22 µM; in [4] it was over 46 µM. Further, the activity change, negative = inhibition is 7.66% in [1] and -9.53% in assay [13]. Also, the outcome in assay [2] was inactive. The Potency result in [6], in [8], in assay [14] and in [9] was “inactive” each time.
`COc1cccc(-c2nc(NC3CC3)c3ccccc3n2)c1`: the Potency in assay [12] is 2.73 µM (active); in assay [3] it was over 46 µM; in assay [4], over 46 µM; in assay [15] it was 1.26 µM (active); in assay [17] it was 7.94 µM (active); in assay [8] it was 7.08 µM (active). For the same compound, the Potency in [14] is 2.82 µM (active). Further, the activity change, negative = inhibition is -6.5% in [1] and 1.07% in assay [13]. Besides, the compound was classed as inactive in assay [2] and in assay [11]. The Potency entry in assay [5] was “inactive”.
On to `COc1ccc2[nH]cc(CCNc3cc(-c4ccccc4OC)ncn3)c2c1`, for which the Potency in assay [12] is over 11.4 µM; in assay [10] it was 1.58 µM (active); in assay [3], over 46 µM; in assay [15], 6.31 µM (active); in assay [16] it was 3.16 µM (active); in assay [8], 25.1 µM (active). For the same compound, the outcome in assay [2] and in [11] was inactive. Also, the Potency entry in assay [5] and in [6] was “inactive” in each case.
Regarding `COCCn1c(=O)c(CCc2ccccc2)nc2cnc(Oc3ccccc3)nc21`, the Potency is over 11.4 µM in [12], over 9.22 µM in assay [3] and over 46 µM in assay [4]. Further, the activity change, negative = inhibition in assay [13] was 7.7%. Besides, in [2], the compound was called inactive. Further, the Potency entry in assay [6], in assay [8] and in assay [14] was “inactive” in each case.

The values are drawn from PubChem BioAssay (NCATS).
